Only some compounds are listed: those with a hit (about 0.71% of all), similar ones and a draw of the others.
beta cell repl – MIN6 beta-cell proliferation induction; proliferation, % at 10 µM; AID 2380; 330,000 tested, 0.29% active; MIN6 cells proliferation, ATPlite luminescence, 48 h; cells starved in 0.2% serum; 100% = growth in 10% serum;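 active = compounds whose signal lies at least 3.5 SD above the mean of all wells on their plate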
H9c2 TAG inh – inhibitors of triacylglycerol accumulation; 230,000 tested, 0.66% active; inhibition, % at 12.5 µM; H9c2 cells, Nile Red lipid (TAG) fluorescence; cells loaded with 200 µM oleic acid;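 active = pattern-corrected inhibition of lipid staining of at least 50% with the nuclear-stain viability signal not falling by more than 50%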
hiPSC survival – increases survival of single human iPS cells | hiPSC single-cell survival, ATPlite luminescence; 100% = ROCK inhibitor wells, 0% = DMSO | survival enhancement, % at 20 µM | 360,000 tested, 0.044% active | AID 602274; in the data active = survival enhancement above about 18%;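 note: cells exposed to compounds for 16 hours before the ATP read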
TAG conf – confirmation of triacylglycerol accumulation inhibitors | shares compounds with H9c2 TAG inh | H9c2 lipid accumulation, Nile Red fluorescence; cells loaded with 200 µM oleic acid | inhibition, % at 12.5 µM | 990 tested, 71% active | AID 651629;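 active = mean inhibition across replicates of 40% or more; inactive = mean inhibition below 40%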
Of the large screens only hits and unclear results are named; the others gave an inactive call (follow-up assays come after a bar, where shown).

CC1(C)Cc2nc3sc4c(SCC(=O)NCc5ccco5)ncnc4c3cc2CO1	H9c2 TAG inh 54 | TAG conf 47
O=C(c1[nH]c(C(F)(F)F)nc1-c1ccccc1)N1CCN(c2cccc(C(F)(F)F)n2)CC1	none (no result: beta cell repl, H9c2 TAG inh)
Cc1nc2c(N)nn(C)c2nc1C	none (no result: beta cell repl)
Cc1cccc(C)c1NC(=O)COC(=O)c1ccccc1[N+](=O)[O-]	none (no result: H9c2 TAG inh)
COc1cc2c(cc1NC(=O)Nc1cccc(C)c1)oc1ccccc12	H9c2 TAG inh 51 | TAG conf inactive
OC[C@@H]1CN(Cc2ccc(Cl)cc2)C[C@H](n2cnc3c(Nc4ccccc4)ncnc32)O1	none (no result: beta cell repl)
CC(C)(C)C(=O)/C(=C\c1cccc([N+](=O)[O-])c1)n1cncn1	none
CCOc1c(Br)cc(CNC2CCCCCCC2)cc1OC	H9c2 TAG inh 70 | TAG conf 80
CC(=O)n1cc(N(C(=O)CCl)c2ccc([N+](=O)[O-])cc2)c2ccccc21	none
COc1ccc(NC(=O)CCCN2C(=O)C(c3ccccc3)Oc3cccnc32)c(OC)c1 (stereo unspecified)	none (no result: H9c2 TAG inh)
CC1OC2CC(=O)OC2C2=C1C(=O)c1c(O)cccc1C2=O (stereo unspecified)	none (no result: beta cell repl, H9c2 TAG inh)
COc1ccc(C[C@H]2CN3C(=NC[C@@H]3Cc3ccc(O)cc3)N2CCNC(=O)c2ccc(C)c(Br)c2)cc1	H9c2 TAG inh 62 | TAG conf 49
O=C(NCc1cccc(Cl)c1)C1Cc2c(-c3ccccc3)ccnc2O1 (stereo unspecified)	none (no result: beta cell repl)
O=C(c1ccoc1)N1CCN(c2cc(-c3ccccc3)nc3cc(-c4ccc(Br)cc4)nn23)CC1	H9c2 TAG inh 75 (no result: beta cell repl) | TAG conf 65
COc1ccc(Oc2nc(-c3ccccn3)nc3ccccc23)cc1	H9c2 TAG inh 62 | TAG conf 53
CCCCCCCCN1C(=O)[C@H](CC(=O)N2CCN(C(=O)c3ccco3)CC2)C[C@@]2(C(=O)OC)CCCCC=C12	none (no result: beta cell repl, H9c2 TAG inh)
CC1(Cc2ccccc2F)C(=O)Nc2c(Cl)ccc(Cl)c21 (stereo unspecified)	none (no result: beta cell repl)
COc1cccc(/C=C/C(=C2/C(=O)N(c3ccccc3)N=C2C)c2ccc(C)cc2)c1OC	H9c2 TAG inh 112 | TAG conf 129
Cc1cc(C)n(-c2nc3c(c(=O)[nH]c(=O)n3C)n2CC(O)COc2ccc(Cl)cc2Cl)n1 (stereo unspecified)	H9c2 TAG inh 82 | TAG conf 74
COC(=O)c1c(NC(=O)COC(=O)c2ccc(O)cc2)sc2c1CCCCC2	none
CCOc1ccc(-n2cnnn2)cc1S(=O)(=O)NC1CC1	none (no result: H9c2 TAG inh)
Cc1ccc2nc(-c3ccc(NC(=S)NC(=O)C(C)C)cc3)sc2c1	none (no result: H9c2 TAG inh)
Cc1cc(NC(=O)CSc2cc(C)c3ccccc3n2)no1	none
COc1ccc2sc(-c3ccccc3OC)c(-c3ccc(OCCN4CCOCC4)cc3)c2c1	none (no result: beta cell repl)
O=c1nc(N/N=C/c2c[nH]c3ccccc23)cn[nH]1	none
COc1cc2c(cc1NC(=O)Nc1ccc(C)cc1)oc1ccccc12	none
O=S(=O)(Nc1ccc(F)cc1)N1CCCCCC1	none
CCOc1ccc(C(=O)NC(=S)Nc2cccc(S(=O)(=O)NC3=NCCC3)c2)cc1	H9c2 TAG inh 51 | TAG conf 57
O=C(NCc1cc(Cl)cc(Cl)c1)c1ccc2sc([C@H]3C[C@H](O)[C@@H](CO)O3)nc2c1	none (no result: beta cell repl)
COc1ccc(NC(=O)Cc2ccc(Cl)c(Cl)c2)cn1	none
CCC(C)(C)C1CCC2(CC1)NC(=O)N(CC(=O)NCCc1ccc(OC)c(OC)c1)C2=O (stereo unspecified)	H9c2 TAG inh 53 | TAG conf 50
CCCCn1nnnc1C(c1cc2ccccc2o1)N1CCN(CC(=O)NC(C)C)CC1 (stereo unspecified)	none (no result: beta cell repl, H9c2 TAG inh)
COc1ccc(CCNC(=O)c2cc3ccc(Cl)cc3nc2N)cc1	none (no result: beta cell repl, H9c2 TAG inh)
CC1(C)CCCN(C(=O)c2ccc3c(c2NCCO)C(=O)c2ccccc2C3=O)C1	none (no result: H9c2 TAG inh)
COc1ccc(NC(=O)CN2c3cccc4cccc(c34)S2(=O)=O)cc1OC	none (no result: beta cell repl)
C[C@H](CO)N1C[C@H](C)[C@H](CN(C)S(=O)(=O)c2ccc(Cl)cc2)OCc2ccccc2-c2c(n(C)c3ccccc23)C1=O	H9c2 TAG inh 51 (no result: beta cell repl) | TAG conf 80
C[C@@H]1CN([C@@H](C)CO)C(=O)c2cc(N(C)C)ccc2O[C@@H]1CN(C)Cc1ccncc1	H9c2 TAG inh 61 | TAG conf inactive

Screening data from PubChem BioAssay.
